Only some compounds are listed: those with a hit (about 3.2% of all), similar ones and a draw of the others.
ALOX15 inhib – inhibitors of human 15-lipoxygenase (ALOX15); P16050; purified 15hLO-1, xylenol orange hydroperoxide absorbance; Potency, µM (series often up to 57.1 µM), for inactives: at the top dose activity change, negative = inhibition, hits mostly inhibitors; hit rate 1.4% among 74,000; further: on the % scale 0 is the no-effect control and ±100 the full control effect; nearly all actives have a fitted effect of over 55% in size
Target sequence (P16050 whole entry, looked up): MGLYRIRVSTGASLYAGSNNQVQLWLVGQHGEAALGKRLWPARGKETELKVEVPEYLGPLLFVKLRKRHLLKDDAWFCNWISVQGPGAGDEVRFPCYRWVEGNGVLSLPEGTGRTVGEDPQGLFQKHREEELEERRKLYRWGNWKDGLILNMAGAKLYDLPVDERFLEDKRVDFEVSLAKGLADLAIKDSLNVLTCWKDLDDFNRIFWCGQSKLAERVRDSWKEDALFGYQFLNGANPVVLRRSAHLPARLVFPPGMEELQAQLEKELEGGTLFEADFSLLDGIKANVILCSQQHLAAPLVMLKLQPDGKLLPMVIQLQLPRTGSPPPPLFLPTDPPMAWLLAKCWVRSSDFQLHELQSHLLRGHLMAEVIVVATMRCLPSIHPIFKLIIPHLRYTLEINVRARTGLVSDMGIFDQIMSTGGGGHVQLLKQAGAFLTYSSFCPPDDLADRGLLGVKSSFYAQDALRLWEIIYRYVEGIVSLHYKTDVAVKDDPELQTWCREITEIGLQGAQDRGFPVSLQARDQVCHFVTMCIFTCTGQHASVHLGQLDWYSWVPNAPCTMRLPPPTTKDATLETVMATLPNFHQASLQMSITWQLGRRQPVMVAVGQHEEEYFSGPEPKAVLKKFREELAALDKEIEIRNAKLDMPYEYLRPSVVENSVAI
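Inhibition is scored from a chromogenic endpoint. After 15 min enzyme-compound contact, arachidonic acid (50 uM final) reacts 6 min with 40 nM 15hLO-1 at room temperature, then Fe-XO reagent is added for 30 min and absorbance ratio recorded.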
Hsp90 Hop PPI – changes Hsp90-Hop TPR2A binding signal, up or down; AlphaScreen TPR2A-His6 binding biotin-Hsp90 C-terminal peptide; Potency, µM (highest dose often 57 µM), for inactives: at the top dose activity change, negative = inhibition; hit rate 0.44% among 71,000; AID 595; active means well fitted curve in either direction with a large enough effect; inconclusive means small, poorly fitted or top-dose-only effect, or another doubt; further: on the % scale 0 is the no-effect control and ±100 the full control effect
Tau filament bind – binders of human tau filaments | P10636 | recombinant tau filaments, thioflavin S fluorescence, 15 h; filaments grown with octadecylsulfate alongside compound | Potency, µM (top dose mostly 57.1 µM), without a hit: top-dose activity change, negative = inhibition | hit rate 2% among 71,000;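 further: on the % scale 0 is the no-effect control and ±100 the full control effect; actives lower thioflavin S fluorescence by blocking filaments or displacing dye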
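His-tagged recombinant human tau (exons 2, 3, 10; 1 uM final) fibrillized with 30 uM sodium octadecylsulfate, 15 h at 37 C, in pH 7.4 HEPES buffer with 10 uM thioflavine S and 5 mM DTT. Reduced ThS fluorescence (450/510 nm) marks activity.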
USP2a inhib – inhibitors of human ubiquitin-specific protease USP2a; O75604; USP2a enzymatic assay, qHTS inhibition; Potency, µM (titrated, usually from 38.3 µM), for inactives: at the top dose activity change, negative = inhibition, most hits filed as inhibitors; hit rate 0.1% among 60,000; AID 927; further: nearly all actives have a fitted effect of over 60% in size
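Inhibition is measured in a cell-free coupled assay with 20 nM USP2 core, 20 nM Ub-PLA2 and 20 uM NBD C6-HPC, 2.5 h incubation. Activity normalized to NEM control.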
* marks the source's active call; other numbers are inactive results; i = inactive; ? = inconclusive; . = no result shown; ! = repeats disagree; [ ] = another dose, or the depositor's remark. Unless noted, the call rests on the fitted dose curve; in most records, active means well fitted curve in the direction sought with a large enough effect; inconclusive means small, poorly fitted or top-dose-only effect, or another doubt; inactive means no such curve, though single readings can be large; an effect the other way counts as inactive or inconclusive. Potency means the concentration at half of the fitted maximal effect.

SMILES	ALOX15 inhib	Hsp90 Hop PPI	Tau filament bind	USP2a inhib
O=C(Nc1nc(-c2ccncc2)cs1)c1ccco1	-12%	-6%	13µM*	6%
CN(C)c1ccc(NC(=O)Nc2cccc(Cl)c2)cc1	-14%	-29%	5µM*	3%
O=C(COc1ccccc1)Nn1cnc2ccccc21	13µM*	-7%	-3%	-5%
CCCSc1nc(C)c(-c2csc(C(C#N)=C3CCCC3)n2)cc1C#N	?	9%	16µM*	27%
CN[C@@H]1[C@H](O)[C@H](NC)[C@@H]2O[C@]3(O)C(=O)C[C@@H](C)O[C@H]3O[C@@H]2[C@H]1O	.	?	40µM*	.
COc1ccc2c(c1)-c1nc(NC(=O)c3ccco3)sc1CC2	0%	6%	31%	7%
C[C@@H](Cc1ccccc1)Nc1ncnc2c1ncn2[C@@H]1O[C@@H](CO)[C@H](O)[C@@H]1O	-23%	-15%	-9%	5%
O=c1c(-c2cccs2)nc2cnc(Oc3ccccc3)nc2n1C1CC1	-27%	20µM*	43%	176%
COCCNc1nc(-c2ccccc2Cl)nc2ccccc12	9%	-4%	-10%	39%
C[C@@H]1[C@H](C)CC[C@@]2(C(=O)O[C@H]3O[C@@H](CO[C@H]4O[C@@H](CO)[C@@H](O[C@H]5O[C@@H](C)[C@@H](O)[C@@H](O)[C@@H]5O)[C@@H](O)[C@@H]4O)[C@@H](O)[C@@H](O)[C@@H]3O)CC[C@]3(C)C(=CC[C@H]4[C@@]5(C)C[C@@H](O)[C@@H](O)[C@](C)(CO)[C@@H]5CC[C@@]43C)[C@@H]12	6%[25.6 µM]	0%[26 µM]	3%[25.6 µM]	6%[17.1 µM]
CCCC[C@@H]1CN2[C@H](c3ccc(Br)cc3)[C@H](C)CC[C@H]2C(=O)O1	3%[11.4 µM]	.	.	.
N#Cc1cccc(-c2nc3cnc(Oc4cccc(Cl)c4)nc3n(C3CC3)c2=O)c1	-2%	-5%	10µM*	192%
COc1cccc(Nc2ncc3nc(CCc4ccccc4)c(=O)n(Cc4cccs4)c3n2)c1	3%	1%	-7%	219%
CSC(=NC1CCCCC1)NS(=O)(=O)c1ccccc1	1%	5%	1%	0%
O=C(CCN1CCOCC1)Nc1ccc2c(c1)CCC2	25µM*	-4%	-9%	2%
COc1ccc(N2CSC3=C(C#N)C(c4cc(OC)c(OC)cc4OC)CC(=O)N3C2)c(OC)c1 (configuration not stated)	?	-6%[2.3 µM]	?	.
COc1ccccc1CN1CC[C@@]2(CCCN(S(=O)(=O)c3ccccc3)C2)C1	2%	-8%	-6%	25%
O=C=Nc1ccc(Cl)c(Cl)c1	-21%	6%	183%	.
Nc1nnc(CCC2CCCCC2)s1	-1%	-4%	-4%	-4%
COc1cccc2c1C(=O)c1c(O)c3c(c(O)c1C2=O)C[C@@](O)(C(=O)CO)C[C@@H]3O[C@H]1C[C@H](N)[C@H](O)[C@H](C)O1	10%	.	.	.
O=C(CCBr)N1CCN(C(=O)CCBr)CC1	-25%	.	.	54%
c1ccc2c(c1)OCC(c1nnc3sc(-c4cnccn4)nn13)O2 (configuration not stated)	?	-5%	25µM*	33%
N#Cc1ccc(CN2CC[C@@]3(CCCN(C(=O)c4ccco4)C3)C2)cc1	-5%	-3%	13%	62%
Cn1c(=O)c2c(nc(NC(Cc3ccccc3)C(=O)O)n2Cc2ccccc2)n(C)c1=O (configuration not stated)	25µM*	-6%	-3%	16%
O=C(O)/C=C\c1ccc(O)c(O)c1	-7%[25.6 µM]	5%	-18%	-10%[17.1 µM]
SMILES	ALOX15 inhib	Hsp90 Hop PPI	Tau filament bind	USP2a inhib
N=C1N=C(N)c2cc3ccccc3cc21	1%	2%	2.5µM*	.
Cc1nc2cnc(Nc3ccccc3)nc2n(CCc2ccccc2)c1=O	2%	-3%	-19%	29%
Cc1ccc(-c2cc(-c3ccc4c(c3)OCO4)c(C#N)c(N)n2)o1	10µM*	-16%	13µM*	39%
N#Cc1ccsc1NC(=O)CSc1ncn[nH]1	6%	-6%	1%	-2%
O=C(O)C(S)[C@@H](S)C(=O)O (some centres not stated)	7.9µM*	.	.	-19%
COc1cc(C2NC(=O)NC(c3ccccc3)=C2C(C)=O)ccc1OCC(=O)O (configuration not stated)	7.9µM*	18%	47%	42%
Nn1c(-c2ccccn2)nnc1-c1ccccn1	16%	?	-19%	-2%
Cc1ccc(-c2cc(C(F)F)n3ncc(C(=O)N4CCN5CCCC5C4)c3n2)cc1 (configuration not stated)	-6%	-5%	25µM*	27%
CC1(C)C(=O)C(c2ccccc2)=C2CN3C(=O)N(CCc4ccccc4)C(=O)C3(Cc3ccc(C(F)(F)F)cc3)C=C21 (configuration not stated)	.	-5%	-13%	.
CCCCCCc1ccc(-c2ncc(N)cn2)cc1	-23%	-4%	25µM*	?
CC(=O)Nc1nc(-c2ccccc2)nc(-c2ccccc2OC(C)=O)n1	16µM*	-13%	1.3µM*	12%
O=c1c(-c2ccc(Cl)cc2)nc2cnc(Oc3ccccc3)nc2n1C1CC1	-10%	1%	13µM*	128%
CCCCC(CC)Cn1c2nc3ccccc3nc2c2c(=N)oc(C)nc21 (configuration not stated)	-10%	0%	2.5µM*	7%
CCC(=O)O[C@H]1C(O[C@@H]2C(C)[C@H](O[C@H]3C[C@@](C)(OC)C(O)C(C)O3)C(C)C(=O)OC(CC)[C@@](C)(O)C(O)[C@H](C)C(=O)C(C)C[C@]2(C)O)OC(C)CC1N(C)C (some centres not stated)	-27%	.	.	47%
NCCCc1ccc2oc3ccccc3c2c1	-1%[11.4 µM]	-4%[11 µM]	-14%[11.4 µM]	.
COC(=O)C1=C(C)NC(C)=C(C(=O)OCCN(C)Cc2ccccc2)[C@H]1c1cccc([N+](=O)[O-])c1	-1%[25.6 µM]	-11%[26 µM]	10µM*	28%[17.1 µM]
CCCc1nc2oc3cc(OC)ccc3c(=O)c2c(=O)n1Cc1ccco1	-11%	-7%	0%	38%
CC1(C)CCC2(C(=O)O)CC[C@]3(C)C(=CCC4[C@]5(C)CCC(O)C(C)(C)C5C(O)C[C@]43C)C2C1 (some centres not stated)	-26%	.	.	69%
O=c1cnc2cnc(Oc3cccc(Cl)c3)nc2n1CCc1ccccc1	-11%	-11%	25µM*	-14%
Cc1ccc(C2c3sc(=O)[nH]c3SC3C(=O)NC(=O)C32)cc1 (configuration not stated)	-6%	-8%	13%	0%
O=S(=O)(Nc1ccc(S(=O)(=O)N2CCCCC2)cc1)c1ccc(Br)s1	-24%	-5%	-6%	22%
O=c1c(-c2cc(O)c(O)c(O)c2)coc2cc(O)c(O)c(O)c12	10µM*	.	.	0%
Cc1c(C(=O)NCCC2=CCCCC2)oc2ccc(S(=O)(=O)N3CCOCC3)cc12	16µM*	1%	1%	56%
Cc1ccc2[nH]c(=O)c(CN(Cc3ccccc3Cl)C(=O)N3CCOCC3)cc2c1	?	-6%	31%	37%
COc1ccc(CNC(=O)Nc2cccs2)cc1OC	-27%	-3%	2%	11%
NS(=O)(=O)c1ccc(Nc2nc(-c3ccc(O)cc3)cs2)cc1	25µM*	-10%	17%	5%

Screening data: PubChem, National Center for Advancing Translational Sciences (NCATS)
